Shown are actives, neighbours in structure and some others; about 2.3% of the full set was active somewhere.
Coupling enz: counter-screen for Giardia aldolase inhibitors: coupling enzyme system. coupling enzyme system counterscreen, AmpLite Red fluorescence. activity change, negative = inhibition, % at 58.2 µM, hits read low. 290,000 tested, 0.67% active. AID 2472; in the data active = activity change below about -30%
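Coupling enzymes only (glyceraldehyde-3-phosphate) + compound, at 57.5 uM final, 10 min RT; add substrate/coupling/AmpLite Red mix, 20 min RT; fluorescence ex 525/em 598 nm. Actives flag coupling-system interference.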
Tau fibril ThT: blocks human tau fibril formation measured by thioflavin T; recombinant tau K18 P301L, heparin-induced fibrillization, ThT fluorescence; Potency, µM (doses to about 57.4 µM), without a hit: at the highest dose activity, negative = inhibition, hits mostly inhibitors; 270,000 tested, 2.1% active; AID 1460; also: potency is read from the fitted curve at half-maximal effect; nearly all actives have a fitted effect of over 55% in size
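Heparin-induced fibrillization of the P301L-mutant K18 repeat-domain fragment of human tau was followed by ThT binding in quantitative high-throughput format.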
Tau fluor counter: counter-screen for tau fibril formation inhibitors; tau K18 P301L (four-repeat tau fragment) Alexa594 fluorescence, heparin fibrillization; Potency, µM (top dose mostly 57.7 µM), inactives show at the highest dose activity change, negative = decrease; 280,000 tested, 0.93% active; AID 1463; also: potency is read from the fitted curve at half-maximal effect; nearly all actives have a fitted effect of over 55% in size
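Human K18 P301L tau (15 uM unlabeled plus 0.24 uM Alexa 594-labeled, final) in 100 mM sodium acetate pH 7 was mixed with compound and 20 uM heparin and incubated 6 hr at 37 C.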
USP1-UAF1 inh: inhibitors of human USP1/UAF1 deubiquitinase; Potency, µM (titrated, usually from 57.1 µM), for the others: top-dose activity change, negative = inhibition, usual class: inhibitors; AID 743255; recombinant USP1/UAF1, Ub-Rhodamine cleavage fluorescence; 390,000 tested, 0.23% active; O94782; also: potency is read from the fitted curve at half-maximal effect; nearly all actives have a fitted effect of over 60% in size
Target sequence (O94782 whole entry, looked up): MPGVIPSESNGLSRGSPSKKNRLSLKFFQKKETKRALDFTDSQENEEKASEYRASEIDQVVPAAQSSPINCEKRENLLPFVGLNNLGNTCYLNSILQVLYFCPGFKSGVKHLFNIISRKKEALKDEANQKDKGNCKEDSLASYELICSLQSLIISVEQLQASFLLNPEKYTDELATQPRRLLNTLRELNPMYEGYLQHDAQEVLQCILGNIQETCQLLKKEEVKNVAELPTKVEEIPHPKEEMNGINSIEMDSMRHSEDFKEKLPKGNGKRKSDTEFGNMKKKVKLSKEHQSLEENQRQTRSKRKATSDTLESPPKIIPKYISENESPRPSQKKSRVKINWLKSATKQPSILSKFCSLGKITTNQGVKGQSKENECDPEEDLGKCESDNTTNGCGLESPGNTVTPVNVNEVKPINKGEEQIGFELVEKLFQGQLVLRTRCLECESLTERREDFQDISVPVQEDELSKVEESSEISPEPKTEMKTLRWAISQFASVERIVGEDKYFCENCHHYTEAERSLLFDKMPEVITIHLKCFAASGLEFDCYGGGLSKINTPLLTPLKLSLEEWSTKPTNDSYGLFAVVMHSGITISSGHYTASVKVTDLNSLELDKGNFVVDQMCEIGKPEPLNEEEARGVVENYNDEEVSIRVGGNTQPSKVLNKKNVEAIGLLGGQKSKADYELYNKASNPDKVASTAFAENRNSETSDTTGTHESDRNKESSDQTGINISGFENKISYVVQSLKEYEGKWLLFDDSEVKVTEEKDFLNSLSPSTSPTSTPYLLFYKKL
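USP1/UAF1 complex (1 nM) preincubated 15 min at room temperature with compound, then Ub-Rho substrate (150 nM final) added. Kinetic fluorescence at 480/540 nm over 6 reads at 60 s intervals; 50 mM HEPES pH 7.8, 0.5 mM EDTA, 0.1 mg/ml BSA, 1 mM TCEP, 0.01% Tween-20.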
Tau fibril FP: inhibitors of human tau fibril formation; AID 1468; P10636; K18 P301L tau heparin fibrillization, Alexa594 FP, 6 h; 280,000 tested, 0.39% active; Potency, µM (doses to about 57.7 µM), without a hit: at the highest dose activity, negative = inhibition, hits mostly inhibitors; also: potency is read from the fitted curve at half-maximal effect; nearly all actives have a fitted effect of over 55% in size
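Quantitative HTS format: compounds meet 15 uM recombinant K18 P301L tau and Alexa 594-tau tracer in 100 mM sodium acetate pH 7; 20 uM heparin triggers fibrillization at 37 C over 6 hr; FP gives the signal.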
* marks the source's active call; other numbers are inactive results; ? = inconclusive; . = not tested or not shown; [ ] = dose if it differs, or a comment. Unless noted, calls follow the shape of the dose curve; as a rule, active = well fitted curve in the direction sought with a large enough effect; inconclusive = small, poorly fitted or top-dose-only effect, or another doubt; inactive = no such curve, though single readings can be large; an effect the other way counts as inactive or inconclusive. % is scaled to controls: 0 for no effect and ±100 for the full control effect.

SMILES	Coupling enz	Tau fibril ThT	Tau fluor counter	USP1-UAF1 inh	Tau fibril FP
COCCCNC(=O)c1c(N)n(Cc2ccco2)c2nc3ccccc3nc12	-10	?	?	-24%	-2%
C=CCN1CCc2cccc3c2C1Cc1ccc(O)c(O)c1-3 (centres undefined)	.	14µM*	14µM*[quencher]	.	?
N#Cc1c(Oc2cccc(OS(=O)(=O)CCCC(F)(F)F)c2)cccc1C(F)(F)F	-7	.	.	.	.
CCCCC/C=C\C/C=C\C/C=C\C/C=C\CCCC(=O)N(Cc1ccc(O)c(Cl)c1)Cc1ccc(O)c(Cl)c1	4	14%	6%	.	-2%
CCCCC/C=C\C/C=C\C/C=C\C/C=C\CCCC(=O)Nc1ccc(O)cc1	-6	?	14µM*[quencher]	.	?
Nc1nc(/C(=C/CC(=O)O)C(=O)NC2C(=O)N3C(C(=O)O)=CCSC23)cs1 (centres undefined)	1	-22%	-18%	.	?
COC(=O)NC/C=C\c1nc(CC/C=C\C(=O)O[C@H]2C[C@H]3CC(=O)O[C@@H](/C=C\CC(C)C)C[C@@H]4CC[C@H](C)[C@H](C[C@@H](OC)C[C@H](C2)O3)O4)co1	-5	4%[11.5 µM]	1%[11.6 µM]	.	2%[11.6 µM]
CC(=O)C(O)C(c1ccccc1)c1c(O)c2ccccc2oc1=O (centres undefined)	0	.	.	.	.
Cn1c(=O)c2c(nc(N/N=C/c3c(O)n(C4CCCCC4)c(=S)[nH]c3=O)n2C)n(C)c1=O	2	16µM*	?	-21%	?
CC(C)=CCCN1CCC(NC(=O)C(O)(c2ccccc2)C2CCCC2)CC1 (centres undefined)	0	.	.	.	.
COc1ccc(C2=C(C(C)=O)Sc3nnc(-c4ccc(C)cc4)n3N2C(C)=O)cc1OC	.	?	?	-4%	-15%
COc1cc(/C=C2/C(=O)N(c3ccccc3)N=C2C)ccc1OS(=O)(=O)c1ccccc1	-42*	14µM*	?	.	-22%
CCOC(=O)c1c(/N=C/c2c(O)n(-c3ccccc3F)c(=S)[nH]c2=O)sc2c1CCCC2	-49*	22µM*	-16%	-8%	?
CCN(CC)c1ccc(C=C2C(=O)NC(=S)NC2=O)cc1	-26	?	?	-18%	-7%
Clc1c(Cl)c(Cl)c(Cl)c(Cl)c1Cl	-1	.	.	.	.
CC(C)c1ccc(Cc2cn3cc(-c4cc5ccccc5oc4=O)nc3s2)cc1	.	-7%	-9%	?	-6%
COC(=O)C1=C(C)OC(N)=C(C#N)C12C(=O)Nc1ccccc12 (centres undefined)	2	-1%	6%[2.34 µM]	-12%	-4%
CN1CCN(c2ccc([N+](=O)[O-])c3no[n+]([O-])c23)CC1	-28	13µM*	?	110%	?
Cc1ccccc1-n1c(/C=C/c2ccc(N(C)C)cc2)nc2ccccc2c1=O	.	?	?	?	3%
O=C1NC(=O)N(Cc2ccccc2)C(=O)/C1=C\C=C\c1ccco1	1	14µM*	-22%	-5%	?
CC(=O)CC(c1ccccc1)c1c(O)c2cccc(O)c2oc1=O (centres undefined)	13	.	.	.	.
COP(=O)(CC(=O)O)c1ccccc1 (centres undefined)	3	-4%	-6%	-7%	-15%
O=C1CC(N2CC=C(c3ccccc3)CC2)C(=O)N1c1ccc(F)cc1 (centres undefined)	-3	?	-16%	-15%	-14%
CN1CCN(c2ccc(NC(=O)Oc3ccccc3)cc2)CC1	-1	-19%	-12%	0%	-2%
CCCc1cc(N2CCN(c3cccc(C)c3C)CC2)n2cnnc2n1	.	?	-6%	4%	-10%
SMILES	Coupling enz	Tau fibril ThT	Tau fluor counter	USP1-UAF1 inh	Tau fibril FP
N#CC1=C(N)Oc2n[nH]c(-c3cccs3)c2C1c1ccsc1 (centres undefined)	-14	13µM*	-26%	-21%	?
CN1/C(=C\C=Nc2ccccc2)C(C)(C)c2ccccc21	-9	?	?	0%	-12%
CC(C)c1ccc(C(c2c(O)c3ccccc3oc2=O)c2c(O)c3ccccc3oc2=O)cc1	.	.	.	28µM*	.
COc1ccc2o/c(=N\O)c(C(=O)Nc3ccc(C)cc3)cc2c1	0	16µM*	-24%	-10%	-12%
COCCNC(=O)c1c(N)n(CCC(C)C)c2nc3ccccc3nc12	-36*	-17%	?	?	0%
COc1ccc2c(c1)CCC1[C@@H]2CCC2(C)[C@@H](NCCCCCCN3C(=O)C=CC3=O)CC[C@@H]12 (some centres undefined)	3	?	-19%	.	-13%
CCN(CCO)c1ccc(N=Cc2c(O)n(C)c(=S)[nH]c2=O)cc1	-47*	.	24%	?	-2%
O=C1NC(=O)N(Cc2ccco2)C(=O)/C1=C/C=C/c1ccco1	-1	8.9µM*	-22%	-12%	?
C=C1C(=O)OC2CC(C)C3C=CC(=O)C3(C)C(O)C12 (centres undefined)	.	.	.	-11%	.
COc1cc2c(ccc3c4cc(OC)c(OC)cc4c[n+](C)c23)cc1O	.	.	.	-8%	.
O=C1NC(=S)N(c2ccc(F)cc2)C(=O)/C1=C/c1ccco1	0	.	.	.	.
O=C(c1ccc(C(F)(F)F)cc1)N1CCC(c2noc(-c3ccc(S(=O)(=O)N4CCCC4)cc3)n2)CC1	.	-8%	-11%	?	10%
N#CC1=C(N)Oc2n[nH]c(-c3cccs3)c2C1c1ccco1 (centres undefined)	-31*	16µM*	?	?	?
COc1ccc(OC)c(N2C(=O)CC(=O)NC2=O)c1	0	.	.	-4%	.
CCC(C)/C=C(C)/C=C/C1=CC2=C(Cl)C(=O)C(C)(OC(C)=O)C(=O)C2=CO1 (centres undefined)	0	?	?	?	1%
NNc1n[nH]c(=S)n1N	-62*	.	?	-20%	?
CC(C)OCCCNC(=O)c1c(N)n(Cc2cccs2)c2nc3ccccc3nc12	-46*	?	?	-22%	?
CCOC(=O)c1c(NS(=O)(=O)c2ccccc2)n(CCCOC)c2nc3ccccc3nc12	-39*	?	-18%	1.8µM*	?
Cc1ncc2n1-c1ccc(Cl)cc1C(c1ccccc1F)=NC2O (centres undefined)	7	.	.	.	.
C=C1C(=O)O[C@@H]2C[C@@H](C)[C@@H]3C=CC(=O)[C@@]3(C)[C@@H](OC(=O)CC(=O)O[C@H]3[C@@H]4C(=C)C(=O)O[C@@H]4C[C@@H](C)[C@@H]4C=CC(=O)[C@]43C)[C@H]12	1	2.8µM*	-18%	?	8.9µM*
Cc1cccc(N2C(=O)/C(=C/c3ccc(CN(CCC#N)S(C)(=O)=O)o3)C(=O)NC2=S)c1	-1	25µM*	-21%	25µM*	?
COc1ccc(Nc2c(-c3cc(Br)ccc3O)nc3ncccn23)cc1OC	.	?	8.9µM*[quencher]	-22%	14%
